Most compounds without a hit are left out; they make up all but 2.3% or so of the library.
proKLK7 act: proKLK7 zymogen activators, primary screen, biochemical, fluorescence intensity; Kallikrein-7 (Homo sapiens), P49862; activation, % at 7 µM; purified proKLK7, EDANS-DABCYL substrate fluorescence; 100% is mature enzyme control, 0% vehicle; AID 652039, 2013; actives 0.9% (n = 370,000);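 active = activation above the mean of all tested compounds plus 3 SD, computed per campaign excluding outliers beyond control limits, cut at about 13% in these data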
Target sequence (P49862 whole entry, looked up): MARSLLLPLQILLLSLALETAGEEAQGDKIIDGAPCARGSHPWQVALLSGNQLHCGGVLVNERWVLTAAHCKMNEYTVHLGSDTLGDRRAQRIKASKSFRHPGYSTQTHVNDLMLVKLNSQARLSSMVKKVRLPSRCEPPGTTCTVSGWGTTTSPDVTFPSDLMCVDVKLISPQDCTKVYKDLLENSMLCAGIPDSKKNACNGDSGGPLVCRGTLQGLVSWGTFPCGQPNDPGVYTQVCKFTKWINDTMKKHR
ADAM10 inh: human ADAM10 inhibitors, primary screen, biochemical, QFRET, HTS. Disintegrin and metalloproteinase domain-containing protein 10 (Homo sapiens), O14672. inhibition, % at 7 µM. recombinant ADAM10, EDANS/DABCYL FRET peptide cleavage, 3 h. actives 0.62% (n = 370,000);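 active = inhibition above a per-campaign cutoff equal to the mean of compounds falling between control-based bounds plus 3 SD, cut at about 20% in these data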;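 also: 0% = DMSO wells while the 100% control is not disclosed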
V-ATPase pHluor: regulators of yeast V-ATPase proton pumping, primary screen, pHLuorin cytosolic pH fluorescence; S. cerevisiae; response, % at 10 µM; actives 0.37% (n = 350,000); in the data active = response mostly above about 7.3%, no sharp cut-off; inactive = mostly below about 5.4%; also: actives read high
ADAM17 inh: ADAM17 inhibitors, primary screen, biochemical, QFRET. Disintegrin and metalloproteinase domain-containing protein 17 (Homo sapiens), P78536. recombinant ADAM17, EDANS/DABCYL FRET peptide cleavage. actives 0.83% (n = 370,000). inhibition, % at 6.95 µM. AID 720648, 2013;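 active = inhibition above the mean of compounds lying between control limits plus 3 SD, set per campaign, cut at about 8.5% in these data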;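 also: 0% = DMSO-only wells as the low control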
ADAM10 confirm: human ADAM10 inhibitors, confirmation, biochemical, QFRET, triplicate | AID 743208, 2013 | shares compounds with ADAM10 inh | inhibition, % at 6.95 µM | ADAM10 QFRET peptide cleavage, EDANS fluorescence | actives 1% (n = 2,100);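 active = inhibition above about 20% chosen separately for each screening run, limit read from the data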;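 also: 0% = DMSO wells and 100% = marimastat wells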
ADAM17 counter: ADAM17 inhibitors, counter-screen for ADAM10 exosite inhibitor project, biochemical, QFRET, high throughput. ADAM17 QFRET peptide cleavage, EDANS fluorescence. AID 743214, 2013. inhibition, % at 6.95 µM. shares compounds with ADAM10 inh. actives 0.5% (n = 2,100);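 active = mean triplicate inhibition above the solvent-only control wells' mean plus 3 SD, cut at about 12% in these data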;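 also: 0% = DMSO wells and 100% = marimastat wells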
An asterisk follows results filed as active.

`CCN(c1ccc(NC(=O)COC(=O)CCc2cc(OC)c(OC)c(OC)c2)cc1)C(C)C` gave proKLK7 act 0, ADAM10 inh 21*, V-ATPase pHluor -3, ADAM17 inh 0, ADAM10 confirm 1 and ADAM17 counter 0.
CCO[C@@H]1OC(C(=O)NCc2nc3ccccc3[nH]2)=C[C@H](c2csc3ccccc23)[C@H]1CCCO was read as proKLK7 act 0, ADAM10 inh 20*, V-ATPase pHluor 3, ADAM17 inh 3, ADAM10 confirm 4 and ADAM17 counter 2.
Screening CC1(C)CC(=O)C2=C(C1)c1c(ccc3ccccc13)NC2c1ccc(Br)o1 (stereo not given) returned proKLK7 act -5, ADAM10 inh -48, V-ATPase pHluor -3 and ADAM17 inh -18.
COc1ccc(NS(=O)(=O)c2ccc(-c3ccccn3)s2)cc1 was read as proKLK7 act 0, ADAM10 inh 22*, V-ATPase pHluor 3, ADAM17 inh 5, ADAM10 confirm 0 and ADAM17 counter 0.
COc1ccccc1C(=O)N1CCC(Oc2cccnc2)CC1 was read as proKLK7 act 0, ADAM10 inh 13 and ADAM17 inh 1.
For O=C1/C(=C/c2cccs2)N=C(c2cccs2)N1Nc1ccccc1 the results were proKLK7 act 0, ADAM10 inh 25*, V-ATPase pHluor 1, ADAM17 inh 5, ADAM10 confirm 8 and ADAM17 counter 2.
`CC(=O)CCN1CCSCCS1(=O)=O` gave proKLK7 act 0, ADAM10 inh 2 and ADAM17 inh 0.
Screening COc1ccccc1/C=C1\SC(=S)N(CCC(=O)Nc2cccc(O)c2)C1=O returned proKLK7 act 0, ADAM10 inh 23*, V-ATPase pHluor 0, ADAM17 inh 8, ADAM10 confirm 2 and ADAM17 counter 1.
CC(=O)N1c2ccc(S(=O)(=O)NCC3CCC(C(=O)NCc4ccc(C)cc4)CC3)cc2CC1C (stereo not given) was read as proKLK7 act 0, ADAM10 inh 74*, V-ATPase pHluor 1, ADAM17 inh -2, ADAM10 confirm 0 and ADAM17 counter 0.
`CCCC(=O)NC(c1ccccc1OC)c1ccc2cccnc2c1O` (stereo not given) gave V-ATPase pHluor -1.
For O=C(NCCOc1ccccc1)c1cccc(S(=O)(=O)N2CCN(Cc3ccccc3)CC2)c1 the results were proKLK7 act 0, ADAM10 inh 24*, V-ATPase pHluor -1, ADAM17 inh 7, ADAM10 confirm 4 and ADAM17 counter 1.
Screening CCN(CCO)C1CC(=O)N(c2ccccc2C)C1=O (stereo not given) returned V-ATPase pHluor 6.
CCn1c(-c2csc3c2CCCC3)n[nH]c1=S was read as proKLK7 act 0, ADAM10 inh 18, V-ATPase pHluor 3 and ADAM17 inh -6.
`COc1ccc(CSC2=C(C#N)C(=O)NC3(CCCCC3)S2)cc1` gave proKLK7 act 0, ADAM10 inh -6, V-ATPase pHluor -3 and ADAM17 inh 1.
Cc1[nH]nc(-c2ccc(O)cc2O)c1-c1nc2ccccc2s1 was read as proKLK7 act 0, ADAM10 inh 7, V-ATPase pHluor -7 and ADAM17 inh -1.
CCN1CCN(c2cc(C)c3cc(NC(=O)c4cc(OC)cc(OC)c4)ccc3n2)CC1 was read as proKLK7 act 0, ADAM10 inh -3, V-ATPase pHluor 0 and ADAM17 inh -2.
Cc1cccc(C)c1NC(=O)COC(=O)CCc1ccc(S(=O)(=O)N2CCCCC2)cc1 was read as proKLK7 act 0, ADAM10 inh 2, V-ATPase pHluor 1 and ADAM17 inh 3.
